From PubChem BioAssay AID1745848 (National Center for Advancing Translational Sciences (NCATS), 2022)
About 940 (45%) of roughly 2,100 compounds were called active. Inconclusive results (about 48%) are left out. Calls follow the shape of the dose curve; as a rule, active = well fitted inhibition curve with a large enough effect; inconclusive = small, poorly fitted or top-dose-only effect; inactive = no such curve, though single readings can be large or run the other way. So high a share suggests a set chosen from earlier hits. This is one part of the list.

Assay: Confirmatory qHTS for Inhibitors of ATXN expression; also: nearly all actives have a fitted effect of over 65% in size;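 as to activity change, negative = inhibition: 0% = DMSO vehicle wells and -100% = medium-only wells without cells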
Conditions: ATXN2-luciferase reporter cells, luminescence, 24 h; series mostly up to 11.5 µM; activity change, negative = inhibition: at the top concentration
Summary of the method: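 Cells carrying ATXN2-luciferase reporter exposed 24 h at 37 C to compound. Viability then read by CellTiter-Fluor (25 uM GF-AFC, 30 min), followed by SteadyGlo luminescence; medium-only wells set 100% inhibition.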
Potency is read from the fitted curve at half-maximal effect.

SMILES | Potency | activity change, negative = inhibition
CN1CCC(NC(=O)c2cc(-c3cccc(Br)c3)nc3ccccc23)CC1 | 25.1 µM (active) | 
O=C(CCc1ccccc1)N/N=C/c1cc(Br)ccc1O | 1.12 µM (active) | 
CCn1c(/C=C/c2ccc([N+](=O)[O-])o2)nc2ccccc2c1=O | 7.08 µM (active) | 
CC(C)CC(N)c1csc(Nc2ccc(C(=O)N(C)Cc3ccccc3)cn2)n1 (stereo not given) | 12.6 µM (active) | 
O=C(NCc1ccccc1C(F)(F)F)c1cccc2c1C(=O)c1ccc(N3CCC(N4CCCCC4)CC3)cc1S2(=O)=O | 3.16 µM (active) | 
COc1ccc(C(NC(C)=O)c2cc(Cl)c3cccnc3c2O)cc1 (stereo not given) | 1.78 µM (active) | 
Oc1c(C(Nc2cccc(C(F)(F)F)c2)c2cccnc2)ccc2cccnc12 (stereo not given) | 28.2 µM (active) | 
Cn1nnnc1Sc1ncnc2scc(-c3ccccc3Cl)c12 | 3.16 µM (active) | 
Cc1ccc(Nc2c(-c3ccccn3)nc3cccc(C)n23)cc1 | 3.16 µM (active) | 
COC(=O)c1ccc(N2CCOCC2)c(NC(=O)Nc2cccc(OC)c2)c1 |  | -5.44% (inactive)
Cc1ccc(OCC(O)Cn2c(=N)n(CCN3CCCCC3)c3ccccc32)cc1 (stereo not given) | 14.1 µM (active) | 
CC(C)COc1cccc(C(=O)N(CC(=O)Nc2ccccc2C(F)(F)F)Cc2ccco2)c1 | 3.16 µM (active) | 
N=c1n(CCN2CCCCC2)c2ccccc2n1CC(O)c1ccc(Cl)c(Cl)c1 (stereo not given) | 15.8 µM (active) | 
O=C(Nc1cccc2cccnc12)c1csc(COCCO)n1 |  | -22.5% [at 57.5 µM] (inactive)
Cc1cc(C)nc(NNS(=O)(=O)c2ccc(F)c(Cl)c2)n1 |  | -3.25% (inactive)
N#C/C(=C\C=C\c1ccccc1[N+](=O)[O-])C(=O)NCc1ccccc1 | 2.82 µM (active) | 
COc1cc(OC)cc(-c2cc3nc(C)c(CCC(=O)NCc4ccccc4)c(C)n3n2)c1 | 4.47 µM (active) | 
Cc1ccc2sc(N(CCCN(C)C)C(=O)c3ccc(S(=O)(=O)N4CCCCCC4)cc3)nc2c1C | 28.2 µM (active) | 
COc1cccc(C=NNC(=O)c2ccncc2)c1O | 15.8 µM (active) | 
COc1cccc(-c2cc3nc(-c4ccccc4)cc(N4CCN(C(=O)c5ccoc5)CC4)n3n2)c1 | 2.82 µM (active) | 
COc1ccccc1-n1c(-c2ccccc2)c[n+]2c1CCc1ccccc1-2 | 7.94 µM (active) | 
CCCCCn1c(=O)c2ccccc2n2c(CCl)nnc12 | 15.8 µM (active) | 

SMILES | Potency | activity change, negative = inhibition
O=S(=O)(c1ccc2nc(COc3ccc(Cl)cc3Cl)[nH]c2c1)N1CCOCC1 |  | 11.9% (inactive)
O=c1cc(N2CCN(c3cccc(Cl)c3)CC2)[nH]c(=O)n1C1CCCCC1 | 0.355 µM (active) | 
COc1cccc(/C=N/NC(=O)c2ccc(-c3ccccc3)cc2)c1O | 2 µM (active) | 
COc1ccc(O)c(/C=N/NC(=O)CSc2nnc(C)n2-c2ccccc2)c1 | 2.82 µM (active) | 
CC(=O)N1CCCc2cc(S(=O)(=O)N3CCCC(C(=O)N4CCN(c5cc(C)ccc5C)CC4)C3)ccc21 (stereo not given) | 3.16 µM (active) | 
CCOc1ccc(-n2c(-c3ccccc3)c[n+]3c2CCCCC3)cc1 | 8.91 µM (active) | 
CCC(O)(CC)C(=O)N/N=C/c1cc(Br)cc(Br)c1O | 17.8 µM (active) | 
CCc1nc2ccc(C(=O)Nc3cc(-c4ccccc4)ccc3OC)cn2c1N(CC)CC(=O)N(C)C | 28.2 µM (active) | 
O=C(N/N=C(\Cc1ncc[nH]1)c1ccccc1)c1cccnc1 | 3.16 µM (active) | 
Brc1cnc2nc(SCc3nc4ccccc4[nH]3)[nH]c2c1 | 2.82 µM (active) | 
Cc1cccc(OCCn2cc(/C=N/NC(=O)c3ccncc3)c3ccccc32)c1 |  | -13.1% (inactive)
Cc1ccccc1C(=O)N/N=C/c1ccc([N+](=O)[O-])s1 | 12.6 µM (active) | 
CCOC(=O)c1c2ccc(OCC(=O)N/N=C/c3ccc(C)cc3)cc2n2ccccc12 | 11.2 µM (active) | 
O=C(COc1ccc(F)cc1)N/N=C/c1cccc2cccnc12 | 3.55 µM (active) | 
COc1cccc(/C=N/NC(=O)CSc2ccccc2C)c1O | 12.6 µM (active) | 
COc1ccccc1OCCN1CSC(=S)N(C)C1 | 17.8 µM (active) | 
COc1cc(C(=O)NC(=S)NNC(=O)c2cnccn2)cc(OC)c1OC | 12.6 µM (active) | 
CN(C)CCNc1ccc2nnn3c4ccc(O)cc4c(=O)c1c23 | 2 µM (active) | 
Cc1cc(NCc2ccccn2)n2nc(C)c(-c3ccc(Cl)cc3)c2n1 | 15.8 µM (active) | 
Cc1ccc2c(c1)C1CN(C)CCC1N2C(=S)NC(=O)c1ccc(Br)cc1 (stereo not given) |  | -21.5% (inactive)
COC(=O)c1ccc(/C=C2/SC(=S)N(CCCC(=O)Nc3ccccn3)C2=O)cc1 | 14.1 µM (active) | 
COc1ccccc1/C=C\C(=O)NCC(=O)N/N=C/c1cccc(OC)c1O | 12.6 µM (active) | 

SMILES | Potency | activity change, negative = inhibition
O=C(O)CSc1cc(NS(=O)(=O)c2cccc([N+](=O)[O-])c2)c2ccccc2c1O | 3.16 µM (active) | 
O=C(N/N=C\c1c(O)ccc2ccccc12)c1ccc(S(=O)(=O)N2CCCCC2)cc1 | 0.501 µM (active) | 
Cc1cc(C)cc(C(=O)NC(=S)Nc2ccc(-c3cc4ccccc4oc3=O)cc2)c1 | 4.47 µM (active) | 
Cc1ccc(-c2noc(CCCC(=O)NC3CCCC3)n2)cc1 | 7.94 µM (active) | 
COCc1ccc(CN2CCC(C(=O)Nc3cccc(-c4cccc(Cl)c4)c3)CC2)o1 | 25.1 µM (active) | 
COc1ccc(-c2csc(NC(=O)C3CCN(c4ncnc5sc(C)c(C)c45)CC3)n2)cc1OC | 3.98 µM (active) | 
O=C(NN=Cc1ccc(O)cc1O)c1ccccc1NS(=O)(=O)c1cccs1 | 2.82 µM (active) | 
CCOC(=O)c1c(C)oc2c(F)c(F)c(F)c(F)c2c1=O | 3.98 µM (active) | 
CCC(=O)NC(c1ccc(C)cc1)c1cc([N+](=O)[O-])c2cccnc2c1O (stereo not given) | 6.31 µM (active) | 
CC(C)(C)c1cc(C(=O)NN)n(Cc2ccc(Cl)cc2Cl)n1 | 15.8 µM (active) | 
COc1ccc(O)c(/C=N/NC(=O)CCC(=O)Nc2cccc(C)c2)c1 | 14.1 µM (active) | 
NC(Cc1ccc(C(F)(F)F)cc1)c1csc(Nc2nccc(C(F)(F)F)n2)n1 (stereo not given) | 3.55 µM (active) | 
COc1cccc(/C=N/Nc2ncc(C(F)(F)F)cc2Cl)c1O | 1.58 µM (active) | 
Cc1cc(/C=N/n2c(COc3ccccc3)nc3ccccc3c2=O)c(O)c([N+](=O)[O-])c1 | 7.94 µM (active) | 
CCOc1ccc(NS(=O)(=O)c2ccc(C(=O)NNC(=O)c3ccccc3O)cc2)cc1 | 15.8 µM (active) | 
COC(=O)C1=C(C)N(Cc2ccccc2)C(=NCCc2cccnc2)N[C@H]1c1ccc(Br)cc1 | 25.1 µM (active) | 
CC1=C(CC[C@@H](C)CO)OC2CC3C4CCC5CC(O)CCC5(C)C4CC(=O)C3(C)C12 (stereo not given in full) | 3.16 µM (active) | 
Cc1ccc(S(=O)(=O)NCC(=O)N/N=C/c2ccccc2O)cc1 | 3.16 µM (active) | 
COc1ccc(Cl)cc1C(Nc1cccnc1)c1ccc2cccnc2c1O (stereo not given) | 12.6 µM (active) | 
CC[C@H]1CN2CCc3cc(OC)c(OC)cc3[C@@H]2C[C@@H]1C[C@H]1NCCc2cc(OC)c(OC)cc21 | 0.0447 µM (active) | 
CCOC(=O)C1CCN(c2cc3c(cc2NC(=O)c2ccccc2OCC)n(C)c(=O)n3C)CC1 | 28.2 µM (active) | 
CCOc1ccccc1N1CCN(c2ncnc3scc(-c4ccc(OC)cc4)c23)CC1 | 28.2 µM (active) | 

SMILES | Potency | activity change, negative = inhibition
Cc1ccc(NC(=O)/C=C/c2ccc([N+](=O)[O-])s2)c(C)c1 | 1.41 µM (active) | 
Oc1ccc(Cc2ccccc2)c2cccnc12 | 10 µM (active) | 
CN(C)CCNc1ccc2ncn3c4ccc(O)cc4c(=O)c1c23 | 1 µM (active) | 
S=C(NCCCN1CCOCC1)N1CCN(c2nc(-c3ccccc3)cs2)CC1 | 11.2 µM (active) | 
CC(C)C1C(=O)N(Cc2cn(CCC3OCCO3)nn2)CCS(=O)(=O)N1Cc1ccc(-c2ccc(Cl)cc2)cc1 (stereo not given) | 31.6 µM (active) | 
NC(=O)c1c(NC(=O)c2ccc(S(=O)(=O)N3CCOCC3)cc2)sc2c1CCCCC2 |  | -23.6% (inactive)
COc1cccc2c1C(=O)c1c(O)c3c(c(O)c1C2=O)C[C@](O)(C(C)=O)C[C@H]3O[C@@H]1C[C@@H](N)[C@@H](O)[C@@H](C)O1 | 0.282 µM (active) | 
Cc1cc(C)c2nc(NNC(=O)c3ccc(S(=O)(=O)N4CC(C)CC(C)C4)cc3)sc2c1 (stereo not given) | 3.55 µM (active) | 
Cc1n(Cc2ccccc2)c2ccccc2[n+]1Cc1ccccc1 |  | -27.8% (inactive)
COc1cc(C#Cc2c(-c3cncn3C)n(C)c3ccc(-c4cnc(OC)nc4)cc23)cc(OC)c1 | 3.16 µM (active) | 
O=C(Nc1nc(-c2ccccn2)cs1)c1ccc(F)c(S(=O)(=O)N2CCOCC2)c1 | 1.78 µM (active) | 
CS/C(=C\[N+](=O)[O-])Nc1ccc(OC(F)(F)F)cc1 | 11.2 µM (active) | 
Cc1c(C(=O)N2c3ccccc3Sc3ccccc32)cccc1[N+](=O)[O-] |  | -28.2% [at 57.5 µM] (inactive)
O=C(CCCN1C(=O)S/C(=C\c2ccccc2)C1=O)NNC(=O)c1ccccc1O | 2.24 µM (active) | 
CCN(CC)c1ccc(/C=N/NC(=O)Cc2cccs2)c(O)c1 | 2.82 µM (active) | 
COc1cccc(CN(C)C(=O)c2ccc(OCC(=O)Nc3cccc(C(F)(F)F)c3)c(OC)c2)c1 | 15.8 µM (active) | 
CCCC1CCC(c2ccc(C(=O)NN)cc2)CC1 (stereo not given) | 2.82 µM (active) | 
Cc1c(C(=O)Nc2nonc2-c2ccc(F)cc2)oc2ccc(F)cc12 | 25.1 µM (active) | 
CCOc1ccc(/C=N/NC(=O)C(O)c2ccccc2)c(O)c1 (stereo not given) | 3.16 µM (active) | 
